Source: PubChem BioAssay (NCATS)
Inconclusive results are not listed. Calls of active or inactive are those of the source. Calls come from the whole dose curve; as a rule, active = well fitted inhibition curve with a large enough effect; inconclusive = small, poorly fitted or top-dose-only effect; inactive = flat fitted curve, though single readings scatter.

What follows are compounds tested on CRL-7250 (assay: qHTS assay to identify novel small-molecules to repurpose for Merkel cell carcinoma treatment (AID 1296009; note: nearly all actives have a fitted effect of over 60% in size)). Conditions: MCC and control cell lines, CellTiter-Glo viability, 72 h; at 44.8 µM (top of the series) unless noted.
Procedure, shortened: (§1)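 Cells were treated for 72 hr at 37 degree celsius with compounds in 8- or 11-point dose response. Viability was read by CellTiter-Glo luminescence, normalized to no-cell (cytotoxicity) and DMSO controls.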

Compound	outcome
Cc1c(C(=O)NN2CCCCC2)nn(-c2ccc(Cl)cc2Cl)c1-c1ccc(Cl)cc1	inactive
Cc1cc(CC(=O)O)n(C)c1C(=O)c1ccc(Cl)cc1	inactive
CN1[C@@H]2CC[C@H]1CC(OC(=O)c1c[nH]c3ccccc13)C2 (some centres not stated)	inactive
CCN(CCCc1ccccc1)CCCc1ccccc1	inactive
OC(C#CCN1CCCC1)(c1ccccc1)c1ccccc1	inactive
CC(C)C(=O)OCc1cccc(OC(=O)[C@@H]2N3C(=O)[C@@H](NC(=O)Cc4ccccc4)[C@H]3SC2(C)C)c1	inactive
CCC(C)(C)c1ccc(CC(C)CN2C[C@@H](C)O[C@@H](C)C2)cc1 (some centres not stated)	inactive
CC1(C)OC[C@@H](COC(=O)CCc2ccc(OC[C@@H](O)CNCCNC(=O)N3CCOCC3)cc2)O1	inactive
Fc1ccc(C(c2ccc(F)cc2)N2CCNCC2)cc1	inactive
CN1C[C@H](C(=O)N[C@]2(C)O[C@@]3(O)[C@@H]4CCCN4C(=O)[C@H](Cc4ccccc4)N3C2=O)C[C@@H]2c3cccc4[nH]cc(c34)C[C@H]21	inactive
CCN1CCCC(OC(=O)C(c2ccccc2)c2ccccc2)C1 (configuration not stated)	inactive

Each compound was assayed on HACAT in the same assay as above. Conditions: MCC and control cell lines, CellTiter-Glo viability, 72 h; at 44.8 µM (top of the series) unless noted.
Procedure, shortened: as §1

Compound	outcome
C#C[C@]1(O)CC[C@H]2[C@@H]3CCC4=CC(=O)CCC4=C3C=C[C@@]21CC	inactive
Oc1ccc([C@H]2CNCc3c2ccc(O)c3O)cc1O	inactive
CCC(=O)O[C@H]1CC[C@H]2[C@@H]3CCC4=CC(=O)CC[C@]4(C)[C@H]3CC[C@]12C	inactive
C[C@H](N)[C@H](O)c1ccc(O)c(O)c1	inactive
O=C(CCl)c1ccc(Cl)cc1Cl	inactive
C[C@]12Cc3nonc3C[C@@H]1CC[C@@H]1[C@@H]2CC[C@@]2(C)[C@H]1CC[C@]2(C)O	inactive
